Screening data: PubChem BioAssay, National Center for Advancing Translational Sciences (NCATS)
HP1b binding inh – inhibitors of HP1-beta chromodomain binding to methylated histone tails; Potency, µM (titrated, usually from 114 µM), for the others: at the highest dose activity change, negative = inhibition, most hits filed as inhibitors; AID 540317; hit rate 0.56% among 390,000; AlphaScreen HP1-beta / biotin-H3K9me3 peptide binding; P83916; note: potency is the fitted concentration of half-maximal effect; nearly all actives have a fitted effect of over 70% in size
Target sequence (P83916 whole entry, looked up): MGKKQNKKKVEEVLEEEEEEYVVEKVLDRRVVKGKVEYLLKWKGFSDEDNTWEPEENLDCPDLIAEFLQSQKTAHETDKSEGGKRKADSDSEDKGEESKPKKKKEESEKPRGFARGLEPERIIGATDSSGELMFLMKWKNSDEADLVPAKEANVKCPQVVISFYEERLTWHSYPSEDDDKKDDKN
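HP1-beta protein (50 nM final) preincubated 30 min at room temperature with biotinylated H3(1-18)K9me3 peptide (50 nM) in PBS pH 7.4, 0.01% Tween-20, then compound added for 30 min. AlphaScreen streptavidin donor/nickel chelate acceptor beads (10 ug/mL final), 30 min dark, luminescence read.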
CtBP-E1A inh – blocks the CtBP interaction with E1A | AlphaScreen GST-E1A/His-CtBP binding, 1536-well; active compounds read low | activity change, % (test concentration not listed) | hit rate 0.49% among 340,000 | AID 651724; in the data active = activity change below about -65%; inconclusive = mostly about -30% to -63%; note: % is set by controls: 0 for no effect and ±100 for the full control effect
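AlphaScreen with 125 nM GST-E1A and 125 nM His-CtBP (5X stocks) in Tris pH 8.0, 300 mM NaCl, BSA, Tween 20, TCEP. Compounds preincubated 2 h at 37 deg C, then glutathione donor/nickel acceptor beads added for 1 h at 37 deg C in dark.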
Six1-Eya2 inh – blocks human Six1 binding to Eya2; Q15475+O00167; AlphaScreen GST-Six1/His-Eya2 binding, biochemical; active compounds read low; AID 651725; activity change, % (no concentration beside the values); hit rate 0.56% among 360,000; in the data active = activity change below about -65%; inconclusive = mostly about -30% to -63%; note: % is set by controls: 0 for no effect and ±100 for the full control effect
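Compounds are tested against tagged Six1 and Eya2 proteins bridged by glutathione donor and nickel acceptor beads; after a one-hour incubation at 37 °C without light, AlphaScreen emission is recorded.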
JMJD2A Tudor – inhibitors of human JMJD2A Tudor domain; Potency, µM (highest dose often 114 µM), inactives show top-dose activity change, negative = inhibition, usual class: inhibitors; AlphaScreen JMJD2A-Tudor / H3K4me3 peptide binding; hit rate 4.4% among 390,000; O75164; note: potency is the fitted concentration of half-maximal effect; % is set by controls: 0 for no effect and ±100 for the full control effect; nearly all actives have a fitted effect of over 50% in size
G9a inh – inhibitors of human histone lysine methyltransferase G9a | Potency, µM (highest dose often 102 µM), for inactives: top-dose activity, negative = inhibition, hits mostly inhibitors | G9a H3K9 monomethylation, AlphaScreen, 2 h | hit rate 8.8% among 350,000; note: potency is the fitted concentration of half-maximal effect; % is set by controls: 0 for no effect and ±100 for the full control effect; nearly all actives have a fitted effect of over 75% in size
Target sequence (Q96KQ7 913-1193 limits assumed): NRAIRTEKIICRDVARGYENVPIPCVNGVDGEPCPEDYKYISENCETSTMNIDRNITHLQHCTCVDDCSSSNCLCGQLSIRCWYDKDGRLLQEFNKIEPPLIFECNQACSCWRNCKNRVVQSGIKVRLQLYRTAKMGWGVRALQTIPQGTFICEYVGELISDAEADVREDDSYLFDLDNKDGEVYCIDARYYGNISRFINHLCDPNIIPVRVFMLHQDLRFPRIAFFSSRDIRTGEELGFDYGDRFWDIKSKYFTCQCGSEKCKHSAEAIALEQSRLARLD
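Chemiluminescent proximity detection of H3K9 monomethylation, read after 10 min bead incubation in the dark. Reaction: 20 nM G9a, 500 nM biotin-H3K9 peptide, 20 uM SAM cofactor, 2 h, room temperature, following 15 min enzyme-compound preincubation.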
BAZ2B inh – BAZ2B (human) inhibition; Q9UIF8; AlphaScreen BAZ2B-H3K14Ac peptide displacement; Potency, µM (top dose mostly 114 µM), for the others: top-dose activity change, negative = inhibition, most hits filed as inhibitors; hit rate 4.4% among 360,000; AID 504333; note: potency is the fitted concentration of half-maximal effect; % is set by controls: 0 for no effect and ±100 for the full control effect; nearly all actives have a fitted effect of over 60% in size
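AlphaScreen displacement: compounds (up to 110uM) incubated 30 min at room temperature with a preformed 50 nM BAZ2B/50 nM biotinylated H3K14Ac peptide complex in PBS pH 7.4 with Tween-20. Donor and acceptor beads at 10 ug/mL final added, 20 min light-protected before reading.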
An asterisk follows results filed as active; ? = inconclusive; · = no result shown; [ ] = remark or other dose. Shown are actives, neighbours in structure and some others; about 10% of the full set was active somewhere. Unless noted, calls come from the whole dose curve; as a rule, active = well fitted inhibition curve with a large enough effect; inconclusive = small, poorly fitted or top-dose-only effect; inactive = no such curve, though single readings can be large or run the other way.

SMILES	HP1b binding inh	CtBP-E1A inh	Six1-Eya2 inh	JMJD2A Tudor	G9a inh	BAZ2B inh
CCOc1ccccc1N(C)C(=O)c1cc(S(=O)(=O)NCCc2ccc(Cl)cc2)ccc1F	5%	·	·	-25%	1%[59 µM]	3%
CCn1cnc2c1c(=O)n(CC(=O)OC(C)C(N)=O)c(=O)n2Cc1ccccc1 (stereo not drawn)	19%	-5	11	1%	·	-12%
COc1cc(NC(=O)[C@H](C)NC(=O)N2CCn3c2nc2ccccc23)cc(OC)c1	40%	0	-7	-24%	-11%	50µM*
COc1cccc(-c2nc3ccc(C(=O)NC(C)Cc4cccnc4)cc3o2)c1 (stereo not drawn)	17%	-13	-3	-14%	13%	-4%
O=C(NN1C(=O)/C(=C/c2cccs2)SC1=S)c1cccnc1	20%	?	?	-23%	50µM*	-31%
Cc1cccc(C(=O)NC(=S)Nc2ccccc2C(F)(F)F)c1	-11%	-7	-13	?	-2%[59 µM]	-35%
CCOC(=O)c1cc2c(N)c(C(=O)c3ccc(Br)cc3)sc2[nH]c1=O	28%	·	?	-15%	50µM*	-30%
Cc1cccc(Oc2ccc(NC(=O)CCC(=O)OCC(=O)c3ccc(Br)cc3)cc2)c1C	5%	·	·	-18%	-33%[59 µM]	-1%
O=C1CN(C(=O)/C=C/c2cc(Br)ccc2F)CCN1	35%	0	-2	-8%	7%	-3%
CCOC(=O)c1c(/N=C/N(C)C)sc(/C=N/Nc2ccccc2)c1-c1ccccc1	-11%	1	1	?	?	-4%
NS(=O)(=O)c1ccc(CCNC(=S)NC2CCCC2)cc1	?	·	10	-9%	-2%	-28%
CC(C)NC(=O)C1(C)CSCC(=O)N1CCCN1CCOCC1 (stereo not drawn)	·	-1	5	·	·	·
Cc1cc(NC(=O)c2cc(-c3ccc(Br)cc3)on2)nn1Cc1ccc(Cl)cc1	28%	·	·	-10%	-1%[59 µM]	-2%
c1coc(-c2nc(-c3ccco3)c(-c3ccco3)nc2-c2ccco2)c1	?	6	?	7.9µM*	11µM*	28µM*
O=C(Cc1ccc(Cl)cc1)NCCc1cnc[nH]1	19%	2	-5	-2%	-12%	7%
COc1ccc(NC(=O)CC(C)NCCCN2CCCC2=O)cc1 (stereo not drawn)	?	6	10	18µM*	56µM*	?
O=C(NCc1nnc(-c2nc3ccccc3[nH]2)o1)C1CCCCC1	·	·	·	-4%	·	·
CCC1CN(C(=O)N2CCC(C(=O)NCc3ccc(N(C)C)cc3)CC2)c2ccccc2O1 (stereo not drawn)	35%	·	·	-21%	-29%[59 µM]	-34%
COc1ccccc1Nc1ncccc1[N+](=O)[O-]	?	?	?	45µM*	8.9µM*	32µM*
COc1ccccc1-n1c(CNC(=O)c2ccco2)n[nH]c1=S	42%	10	4	?	25µM*	-2%
COC(=O)[C@@H]1Cc2c([nH]c3ccccc23)C(C)N1C(=O)c1ccccc1 (stereo partly drawn)	7%	·	-13	-20%	?	?
O=S(=O)(Nc1ccn(-c2ccccc2)n1)c1ccc(Br)cc1	21%	-3	2	-11%	14µM*	-13%
CC1=NN(Cc2ccccc2)C(=O)/C1=C\c1ccc(N(C)C)cc1	?	-8	8	?	11µM*	10µM*
CCn1c(CCn2ccnc2C)n[nH]c1=S	23%	1	4	22µM*	?	3%
CN(C)/N=N\c1nc[nH]c1C(N)=O	·	·	·	·	33%[21.5 µM]	·
SMILES	HP1b binding inh	CtBP-E1A inh	Six1-Eya2 inh	JMJD2A Tudor	G9a inh	BAZ2B inh
O=C(CS(=O)(=O)c1ccc(Cl)cc1)NCCS(=O)(=O)c1ccc(Cl)cc1	14%	9	4	?	0%	-1%
CC(=O)N1CCN(c2ncnc3ccccc23)CC1	40%	-7	1	-6%	·	3%
CCCCN1C(=O)/C(=C/C=C2\Oc3ccccc3N2CC)SC1=S	13%	3	-9	-9%	17%[0.501 µM]	?
Cc1ccc(C)c(NC(=O)c2cc(S(=O)(=O)N3CCCCCC3)ccc2F)c1	20%	·	·	-14%	8%[59 µM]	0%
Cc1ccccc1C(=O)NNc1ccc(-c2csnn2)cc1	35%	4	-1	-9%	·	-16%
COc1ccccc1NC(=O)c1cc2c(=O)oc3ccc(C)cc3c2s1	37%	·	·	-12%	0.71µM*	0%
Cc1ccc2c(c1)c1ncnc(N3CCOCC3)c1n2C	21%	4	5	?	-6%	0%
C=CCn1c(-c2csc3c2CCC(C)C3)n[nH]c1=S (stereo not drawn)	6%	-9	-11	?	1.4µM*	-35%
Cc1nc2ccc(NC(=S)NCCCO)cc2nc1C	79µM*	-14	-16	-35%	28µM*	-10%
OCCNC(=S)Nc1ccc2nsnc2c1	40%	6	-4	-11%	35µM*	-5%
O=C(O)C1CSC2(CCN(Cc3ccccc3)CC2)N1 (stereo not drawn)	?	-6	-3	10µM*	7.1µM*	56µM*
CCCCNC(=O)c1nc(C2CCN(S(=O)(=O)c3ccc(Cl)cc3)CC2)oc1-c1ccccc1	·	-4	3	·	·	·
C/C(=N\Nc1ccc(Cl)c(C(=O)O)c1)c1ccc(Br)s1	?	-8	-19	28µM*	35µM*	?
Cc1ccc(C=C2SC(=S)N(CCCC(=O)Nc3cccc(C(=O)O)c3)C2=O)cc1	·	-6	-1	·	·	·
Nn1cnnc1N/N=C\c1ccc(-c2ccccc2[N+](=O)[O-])o1	-14%	0	?	?	35µM*	?
CCOC(=O)C1CCN(C(=O)CC(NS(=O)(=O)c2ccc(OC)cc2)C(C)C)CC1 (stereo not drawn)	-8%	7	-2	16µM*	-22%[59 µM]	13%
CCN(CCCNC(=O)CSc1cc(=O)n(CC)c2ccccc12)c1cccc(C)c1	?	·	·	32µM*	?	22µM*
O=C(NCC(=O)N1CCN(c2cccc(Cl)c2)CC1)c1ccc(Br)o1	18%	6	-3	-11%	12%	0%
CCCNC(=O)c1c(NC(=O)c2ccc(C)cc2)sc2c1CCCCC2	44%	·	·	6%	-4%[59 µM]	1%
O=C(COc1ccccc1)NCC(=O)N/N=C/c1ccc(O)cc1O	9%	-91*	-80*	-32%	45%[59 µM]	-12%
CCOC(=O)C1=CC[C@@H](c2ccccc2)N(S(=O)(=O)c2ccc(C)cc2)[C@H]1C=C(C)C	·	4	4	·	·	·
NC(=O)c1ccccc1NC(=O)c1cccc(C(=O)Nc2ccccc2C(N)=O)n1	46%	-76*	-83*	-33%	·	·
